# Screening data deposited in PubChem BioAssay by National Center for Advancing Translational Sciences (NCATS).
# ELG1 repair inh = ELG1-dependent DNA repair inhibition | HEK293T ELG1-luciferase reporter, luminescence, 16 h; DNA damage induced by 5-fluorouridine | Potency, µM (top dose mostly 46.1 µM), most hits filed as inhibitors | 330,000 compounds, 2.3% hits; further: nearly all actives have a fitted effect of over 55% in size
#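 In this reporter screen, reduction of luminescence relative to DMSO vehicle indicated activity. Compounds and 5-fluorouridine were added together to 2,000 cells per well, incubated for 16 hr at 37 °C, then developed with ONE-Glo.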
# DT40 TDP1 CPT = growth inhibition of DT40 Tdp1-/-;hTDP1 cells with camptothecin (screen for TDP1 inhibitors) | chicken DT40 Tdp1-/-;hTDP1 cells + 20 nM CPT, ATP luminescence, 48 h | Potency, µM (doses to about 46.2 µM), hits mostly inhibitors | 420,000 compounds, 12% hits | AID 686979; further: nearly all actives have a fitted effect of over 55% in size
#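 Cell growth measured by CellTiter-Glo luminescence after a minimum 48 h, 37 C compound exposure with 20 nM CPT in Tdp1-knockout DT40 cells stably expressing hTDP1, seeded 400/well; qHTS titration format.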
# TDP1 cell noCPT = qHTS for Inhibitors of human tyrosyl-DNA phosphodiesterase 1 (TDP1): qHTS in cells in absence of CPT. Potency, µM (top dose mostly 46.2 µM), hits mostly inhibitors. 420,000 compounds, 15% hits. DT40 Tdp1-/- hTDP1 cells, no CPT, ATP luminescence, 48 h; further: nearly all actives have a fitted effect of over 55% in size
#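 Readout: luminescence from CellTiter-Glo after 30 min in the dark at RT. Cells: DT40 Tdp1-/- with stable hTDP1, 400/well. Exposure: compounds alone, ≥48 hr, 37 °C.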
# HT1080 IDH1KD tx = kills HT-1080 cells with IDH1 knockdown | HT-1080 IDH1 knockdown viability, ATP luminescence, 48 h | Potency, µM (top dose mostly 46.1 µM), usual class: cytotoxic | 360,000 compounds, 2% hits
#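 % activity derives from luminescence (CellTiter-Glo), normalised to DMSO and no-cell wells. HT-1080-IDH1KD cells, 750/well, had 48 h compound exposure at 37 °C.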
# HT1080NT lethal = kills 2HG-producing HT-1080-NT fibrosarcoma cells | HT-1080-NT fibrosarcoma viability, CellTiter-Glo ATP luminescence, 48 h | Potency, µM (titrated, usually from 46.1 µM), hits mostly cytotoxic | 360,000 compounds, 1.6% hits;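 further: NT is the 2HG producing partner of a matched IDH1 knockdown line; nearly all actives have a fitted effect of over 55% in size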
#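 Viability by CellTiter-Glo luminescence after 48 h compound exposure at 37C of HT-1080-NT cells (750/well, RPMI, 5% FBS). % activity scaled between DMSO wells and medium-only wells, then curve-fitted and categorized by curve class.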
# IL-1B inflam inh = inhibitors of inflammasome signaling (IL-1 beta secretion) | activity change, % at 57.5 µM | 360,000 compounds, 4.7% hits | THP-1 LPS/ATP IL-1B secretion, AlphaLISA, 16 h; stronger effect = lower value | AID 743279; in the data active means activity change below about -50%; inconclusive means mostly about -30% to -49%
#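 Secreted IL-1B measured by AlphaLISA bead assay after 16 h compound exposure of THP-1 cells; compounds (final up to 57.5 uM) added 1 h before LPS (250 ng/mL) and ATP (1.25 mM) stimulation; lower signal means less secretion.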
# Hits are given with their value; – = inactive; ? = inconclusive; · = no result given. Shown are actives, neighbours in structure and some others; about 19% of the full set was active somewhere. Unless noted, the call rests on the fitted dose curve; in most records, active means well fitted curve in the direction sought with a large enough effect; inconclusive means small, poorly fitted or top-dose-only effect, or another doubt; inactive means no such curve, though single readings can be large; an effect the other way counts as inactive or inconclusive.
SMILES,ELG1 repair inh,DT40 TDP1 CPT,TDP1 cell noCPT,HT1080 IDH1KD tx,HT1080NT lethal,IL-1B inflam inh
Cc1ccc2nc3c(cc(C(=O)NC4CCCCC4)c(=N)n3C3CCCCC3)c(=O)n2c1,–,?,15µM,?,–,–
COc1ccc(C2C(O)C(c3c[nH]c4ccccc34)=NN2C(=O)CCl)cc1 (stereo unspecified),8.2µM,0.33µM,0.58µM,0.65µM,0.46µM,-99
O=C(Nc1cc(C(F)(F)F)ccc1Cl)c1cnn(-c2ccccc2)c1-n1cccc1,·,23µM,23µM,·,·,·
CC(C)(C)S(=O)N1Cc2cn(Cc3ccccc3)c(=O)cc2[C@@H]1CCO (stereo partly specified),·,–,–,–,–,–
Cc1ccccc1CC1(CO)CCCN(C(=O)c2ccc(F)cc2)C1 (stereo unspecified),–,?,?,–,–,–
NS(=O)(=O)c1ccc(CCNS(=O)(=O)c2ccc(Cl)cc2)cc1,–,–,–,–,–,–
O=C(/C=C/c1ccc2c(c1)OCO2)NC1CCCC1,?,–,–,–,–,–
O=C(NNC(=O)c1ccccc1F)c1cccc(-n2cccc2)c1,?,–,–,–,–,–
O=C1CC2(CCCC2)CC(=O)N1CCCCNCC1COc2ccccc2O1 (stereo unspecified),·,–,–,·,·,·
Cc1ccc2[nH]c(=O)c(-c3noc(CC(C)C)n3)cc2c1,–,?,–,–,–,–
O=C(Nc1cccc(C(=O)OCc2cc(=O)n3nc(C4CC4)sc3n2)c1)c1ccc(F)cc1,·,–,–,·,·,·
Cc1noc2ncnc(Sc3c(Cl)cccc3Cl)c12,?,18µM,16µM,?,?,-115
COc1ccccc1Nc1c2c(nc3ccc(NC(=O)c4ccc(OC)c(OC)c4)cc13)CCCC2,·,23.1µM,14.6µM,·,·,·
O=C1C(=Cc2ccc(Cl)cc2)Cc2ccccc21,·,–,–,–,–,–
Cc1ccc(C(=O)N(Cc2nc(-c3ccc(C)cc3)no2)C(C)C)cc1,–,?,16.4µM,–,–,–
O=C(NCCO)c1cc2c([nH]c3ccccc32)c(-c2ccccc2)n1,?,?,16µM,–,–,?
Cc1ccccc1CN1c2ccccc2-c2nc(SCC(=O)NCCc3ccccc3)ncc2S1(=O)=O,·,–,?,·,·,·
CCOC(=O)c1cnc2c(OC)cccc2c1N1CCN(c2ccccc2OC)CC1,10µM,?,13µM,–,–,-97
CCCCN(CC)CCCNC(=O)Cn1ncc2c3ccccc3n(Cc3ccccc3F)c2c1=O,·,13µM,12µM,·,·,·
CC1CCCCC12NC(=O)N(CC(=O)Nc1cccc(S(=O)(=O)N3CCCCC3)c1)C2=O (stereo unspecified),–,–,–,–,–,–
CSc1ncc(OCc2ccccc2)c(=O)[nH]1,–,–,–,–,–,–
CCc1ccccc1NC(=O)C1CCCN(c2ncccn2)C1 (stereo unspecified),–,–,–,–,–,–
COc1cccc2c3cccc(OC)c3c3[nH]cnc3c12,·,?,7.3µM,21µM,–,-102
C[C@H](CO)N1C[C@H](C)[C@@H](CN(C)Cc2ccc(C(=O)O)cc2)Oc2c(NS(=O)(=O)c3cccs3)cccc2C1=O,–,–,–,–,–,–
O=S(=O)(c1ccc(Br)cc1)c1nnn2c1nc(NCc1ccc3c(c1)OCO3)c1sccc12,·,?,–,·,·,·
SMILES,ELG1 repair inh,DT40 TDP1 CPT,TDP1 cell noCPT,HT1080 IDH1KD tx,HT1080NT lethal,IL-1B inflam inh
O=C(CC1N=C2c3ccccc3N=C(SCc3ccccc3F)N2C1=O)NCc1cccs1 (stereo unspecified),·,?,18µM,·,·,·
Cc1cccc(N(CC(=O)N/N=C/c2cc([N+](=O)[O-])ccc2Cl)S(C)(=O)=O)c1C,–,?,21µM,–,–,–
OCCCCNCc1cc(Br)ccc1OCc1ccccc1F,–,?,?,–,–,-70
COc1ccc(NC(=O)c2ccc3c(c2)n(C)c(=O)n3C)cc1,?,–,–,–,–,-56
CC1=NN(S(=O)(=O)c2ccc(Cl)cc2Cl)C(=O)c2ccccc2O1,–,16µM,16µM,–,–,–
CN(C)CCN(C(=O)c1ccc2ccccc2c1)c1nc2ccc(F)cc2s1,–,–,–,–,–,–
COc1cccc(/C=N/Nc2ccc(C(=O)O)cc2)c1O,?,?,20.6µM,20.6µM,18.4µM,–
CCc1nc2c(OCc3ccc(F)c(F)c3)cccn2c1N(C)C(=O)c1ccc(C)cc1,·,23µM,9.2µM,–,–,–
COc1ccc(/C=C/c2nnc(NC(=O)CSc3ccc(Cl)cc3)s2)cc1,?,6.5µM,16µM,–,–,–
COC(=O)Cc1ccc(NC(=O)c2ccc(C(C)(C)C)cc2)cc1,9.2µM,?,?,–,–,-50
CCc1ccc(C(=O)COC(=O)c2cc([N+](=O)[O-])ccc2N2CCOCC2)cc1,?,?,18.4µM,8.2µM,9.2µM,–
O=c1c2ccccc2nnn1CSc1nnc(COc2ccc(Cl)cc2)n1Cc1ccco1,?,23.1µM,20.6µM,–,–,–
COc1ccc(Nc2nnc(Cc3ccncc3)c3ccccc23)c(OC)c1,?,–,–,–,–,-57
COC(=O)Nc1ccc(S(=O)(=O)N2CCCC(C(=O)N3CC(C)OC(C)C3)C2)cc1 (stereo unspecified),–,?,–,–,–,–
CCOc1cc(C(=O)NC(=S)Nc2cccnc2)cc(OCC)c1OCC,?,?,23µM,–,–,–
Cc1ccc(NC(=O)Cc2ccc(-n3c(C)nc4cccnc43)cc2)cc1C,·,12µM,18µM,·,·,·
COc1ccc(C/C(N)=N/n2cnnc2)cc1Cl,–,–,–,–,–,–
O=S(=O)(c1cccc2cccc(Cl)c12)N1CCCC1,–,–,–,–,–,?
O=C(Nc1ccccc1)Nc1cccc(NC(=O)Nc2ccccc2)c1F,?,–,–,–,–,–
